Phagocyt inh: blocks phagocytosis by macrophages | actives 0.07% (n = 110,000) | J774A.1 macrophage IgG-bead phagocytosis, imaging | inhibition, % at 5 µM;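 active = inhibition above the mean of the plate negative controls plus 5 SD, cut at about 13% in these data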;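 note: phagocytic index as fraction of beads internalized from green versus red external bead signal; plate controls were DMSO negative control for no effect and cytochalasin-D positive control for full effect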
MRP reversal: MRP-mediated drug resistance reversal; actives 0.04% (n = 85,000); H69AR cells + 2 uM doxorubicin, CellTiter-Glo, 72 h; differential viability (reversal), % at 10 µM; AID 602;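 active = viability drop by adding the cancer drug above about 55%, with treated viability meeting a 40% cutoff, limit read from the data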;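 note: viability without doxorubicin minus viability with 2 µM doxorubicin for each compound; larger differential means the compound sensitizes cells more to doxorubicin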
Mac1 fbg enh: enhancers of human CD11b/CD18 binding to fibrinogen. P05107+P11215. K562 CD11b/CD18 adhesion to fibrinogen, ATPlite luminescence. actives 0.07% (n = 93,000). activation, % at 10 µM;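 active = 10 µM primary screen giving 50% or more activity, confirmed by 40% or more on retest at that dose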
Target sequence (P05107 whole entry, looked up, other chains not shown): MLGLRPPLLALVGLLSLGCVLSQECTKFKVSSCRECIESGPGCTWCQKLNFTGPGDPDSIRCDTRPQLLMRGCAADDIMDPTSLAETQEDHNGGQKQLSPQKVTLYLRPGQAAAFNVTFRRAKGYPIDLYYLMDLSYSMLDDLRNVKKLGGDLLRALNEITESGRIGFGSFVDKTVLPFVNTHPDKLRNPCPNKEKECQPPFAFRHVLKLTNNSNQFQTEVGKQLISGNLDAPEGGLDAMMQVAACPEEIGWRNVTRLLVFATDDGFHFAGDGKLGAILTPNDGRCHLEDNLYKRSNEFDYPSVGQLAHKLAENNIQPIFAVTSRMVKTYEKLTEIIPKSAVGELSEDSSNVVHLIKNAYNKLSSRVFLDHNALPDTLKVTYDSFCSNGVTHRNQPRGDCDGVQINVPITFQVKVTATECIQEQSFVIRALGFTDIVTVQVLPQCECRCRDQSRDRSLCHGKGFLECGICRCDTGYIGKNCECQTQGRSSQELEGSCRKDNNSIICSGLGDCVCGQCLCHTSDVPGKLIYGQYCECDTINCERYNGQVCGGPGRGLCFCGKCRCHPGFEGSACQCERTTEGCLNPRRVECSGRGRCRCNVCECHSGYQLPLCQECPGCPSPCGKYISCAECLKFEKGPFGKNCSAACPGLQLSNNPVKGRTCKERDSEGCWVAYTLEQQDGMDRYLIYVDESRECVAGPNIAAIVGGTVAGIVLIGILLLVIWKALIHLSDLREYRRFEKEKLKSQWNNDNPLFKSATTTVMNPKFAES
MRP1 act: MRP-1 activation. H69AR cells + doxorubicin, viability rescue, CellTiter-Glo. viability increase, % at 10 µM. actives 0.61% (n = 140,000);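 active = viability gain under doxorubicin at or above a set limit, the compound median plus 3 SD, cut at about 4.7% in these data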;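 note: MRP-1 overexpressing cells given doxorubicin 25 µM after compound pretreatment; 18-22 h compound pretreatment then 72 h with doxorubicin before readout; 0% = doxorubicin-only wells and 100% = vehicle-treated cells without doxorubicin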
CD11b adhes inh: blocks human CD11b/CD18 adhesion to fibrinogen; P05107+P11215; K562 CD11b/CD18 adhesion to fibrinogen, ATPlite luminescence; Mn2+ added to activate the integrin; inhibition, % at 10 µM; actives 0.54% (n = 93,000); AID 1497;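 active = primary inhibition of 50% or more at 10 µM, then 40% or more on retest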
sdo1 growth: compounds rescuing growth of sdo1-depleted yeast, bone marrow failure model | actives 0.21% (n = 140,000) | z-score at 10 µM | S. cerevisiae sdo1-depleted JHY4D growth rescue, OD600 30 h; active compounds read high; pdr5 snq2 efflux-pump mutant strain;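 active = z-score above 3 at both the 24 hr and the 30 hr optical density reads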;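 note: z-score against mean and SD of all compound wells on the same plate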
Starred values were filed as active, the others as inactive; . = not tested or not shown. Compounds with a hit are over-represented: about 1.3% of the library has one in this group of screens.

SMILES	Phagocyt inh	MRP reversal	Mac1 fbg enh	MRP1 act	CD11b adhes inh	sdo1 growth
Cc1cccc(-n2c(N)cc(=O)nc2SCC(=O)Nc2nnc(C)s2)c1	0	1	1	5.7*	-4	0.52
COc1ccc(-c2nc(SC(CC(=O)NCc3ccccc3)c3ccc(OC)c(OC)c3)n[nH]2)cc1 (configuration not stated)	-12	.	3	-2	-9	0.05
CCC(Sc1nc2ccccc2o1)C(=O)Nc1nnc(C)s1 (configuration not stated)	0	.	.	6.4*	.	-0.21
COc1ccc(NC(=O)CSc2ccccc2)cc1S(=O)(=O)N1CCCCC1	.	.	.	1	.	0.04
CCOC(=O)N1CCN(C(=O)CN(c2cc(Cl)ccc2OC)S(=O)(=O)c2ccccc2)CC1	0	7	-7	-2	0	0.21
CN1C(=O)c2ccc(NC(=O)c3ccc(N4CCCCC4)c([N+](=O)[O-])c3)cc2C1=O	0	.	28	-1	50	-0.97
CCNC(=S)Nc1cccc([N+](=O)[O-])c1	-5	.	.	-3	.	-0.27
CCCCc1ccc(S(=O)(=O)NCCc2ccncc2)cc1	-2	7	-8	-2	65*	-2.3
CCCNC(=O)c1cc2c(C(F)(F)F)nn(C)c2s1	2	.	0	-2	26	0.55
CC(=C1C(=O)c2ccccc2C1=O)N1CCC(C(N)=O)(N2CCCCC2)CC1	-1	-1	3	-1	-12	0.91
COc1ccc(-c2noc(CCC(=O)NCCCN3CCC(Cc4ccccc4)CC3)n2)cc1	-1	-13	-4	-2	61*	0.69
COc1ccc2c(c1)c(C(=O)CN1CCC(C(N)=O)CC1)c(C)n2C	-2	.	-3	-4	-5	0.94
Cc1c(N2C(=O)/C(=C/c3ccccc3)SC2=S)c(=O)n(-c2ccccc2)n1C	.	.	.	8.0*	.	-0.46
N#CCSc1nc2cc(C(=O)N3CCC(C(N)=O)CC3)ccc2c2nc3ccccc3n12	0	-22	-3	6.1*	0	-0.37
C/C(=N\NS(=O)(=O)c1ccc(Cl)c([N+](=O)[O-])c1)c1cc2ccccc2o1	-1	.	-10	-1	97*	-0.17
Cc1c(C(=O)OC2CCC(C)CC2)[nH]c2c1C(=O)CCC2 (configuration not stated)	0	25	-2	5.2*	0	-1.1
COC(=O)Oc1ccc(/C=N/NC(=O)CSCc2ccccc2Br)cc1OC	0	.	-6	0	54*	-0.21
c1ccc(OCCSc2nc3ccccc3[nH]2)cc1	.	27	.	5.3*	.	-0.09
N#Cc1c(Cl)nc(SCc2ccccc2)nc1-c1ccccc1	7	.	-10	-2	74*	-0.77
O=c1ccccn1Cc1c(F)cccc1Cl	0	2	-1	0	-14	0.87
Cc1c(C(=O)NC2CCCc3ccccc32)oc2ccc(S(=O)(=O)N3CCOCC3)cc12 (configuration not stated)	4	-2	57*	0	8	-0.79
Cc1ccccc1-c1cc(C(=O)Nc2sc(C)c(C)c2C(N)=O)c2ccccc2n1	2	.	19	-2	0	-1.8
COCCN1C(=O)C(=O)/C(=C(/O)c2ccc(OCC(C)C)cc2)C1c1cccnc1 (configuration not stated)	.	14	.	.	.	.
O=C(/C=C/c1cccs1)N1CCN(c2ccccc2F)CC1	-1	.	.	-2	.	-0.68
CCC1SC2=NC(C)=C(C(=O)OC)C(c3ccc(C(=O)OC)cc3)N2C1=O (configuration not stated)	-2	9	-1	4.9*	-16	-0.95
SMILES	Phagocyt inh	MRP reversal	Mac1 fbg enh	MRP1 act	CD11b adhes inh	sdo1 growth
C=CCSC(=S)NC1CCS(=O)(=O)C1 (configuration not stated)	.	.	.	-3	.	-0.73
COC(=O)Nc1cc(C(F)(F)F)ccc1N1CCN(c2ccccc2)CC1	90*	-3	-6	1	10	0.51
Cc1ccc(C(=O)Cn2nnc3ccccc32)cc1	.	.	.	-1	.	-0.11
O=C(COc1ccc(S(=O)(=O)NCc2ccccc2)cc1Cl)NCC1CCCO1 (configuration not stated)	-1	-12	0	-4	4	0.49
Cc1ccccc1Cn1nc(C)c(NC(=O)c2noc3c2CC(C(C)(C)C)CC3)c1C (configuration not stated)	2	-7	-4	3	9	-0.43
CC(=O)c1ccc(NC(=O)Nc2cccc(Cl)c2)cc1	.	-27	-7	-2	97*	-0.46
FC(F)(F)c1ccc(N=Cc2sc(N3CCOCC3)nc2-c2ccccc2)cc1	-1	.	16	-1	5	0.38
c1ccc(N2CCN(c3ccccc3)C2c2cccnc2)cc1	.	60*	.	-4	.	-0.69
Cc1ccc2[nH]c3c(NCc4ccco4)ncnc3c2c1	0	-7	-7	-3	76*	0.16
Cc1csc(NC(=O)c2cc3c(C)nn(Cc4ccccc4Cl)c3s2)n1	-1	.	.	5.0*	.	-1.1
O=C1CC(N2CCCN(C3CC(=O)N(c4ccc(F)cc4)C3=O)CC2)C(=O)N1c1ccc(F)cc1 (configuration not stated)	1	9	1	8.3*	9	0.54
COc1ccc(/C=N\NC(=O)c2cc(O)c(O)c(O)c2)cc1CN1CCN(c2ccc(F)cc2)CC1	-7	.	57	12*	-15	1.8
CCOC(=O)c1c(NC(=S)NC(=O)c2cnn(CC)c2)sc2c1CCC(C)C2 (configuration not stated)	-2	.	157*	-6	5	1.5
CCOc1ccc(-n2c(-c3ccc(OC)cc3)c[n+]3c2CCCCC3)cc1	9	.	-7	0	100*	1.1
Cc1noc(/C=C/N(C)C)c1S(=O)(=O)N1CCCC(C(=O)NC2CCCCC2C)C1 (configuration not stated)	0	-6	-1	8.6*	13	0.2
C/C(=C\C(=O)Nc1nccs1)c1ccccc1	-2	-5	13	0	-6	-0.4
CCN1CCCC1CN(Cc1cc2ccc(C)cc2[nH]c1=O)C(=S)Nc1cccc(OC)c1 (configuration not stated)	-8	.	.	-4	.	-1.2
COC(=O)c1ccc(COC(=O)c2[nH]c(C)c(C(C)=O)c2C)o1	-1	2	-8	-3	76*	-0.27
COc1ccc(CNC(=O)COC(=O)CCCOc2ccc(Cl)cc2Cl)cc1	-7	.	1	4.9*	10	-0.02
O=C1/C(=C/c2cccnc2)SC(=S)N1c1ccccc1	-19	.	29	2	-4	1.7
Cc1ccsc1/C=N/NC(=O)CSCc1ccc(Cl)cc1	1	.	0	2	16	-1
CCOC(=O)c1cc2cc(OC)ccc2nc1C	.	6	.	0	.	-0.16
Cc1ccc(Oc2ccc(-c3nnc(-c4ccccc4)o3)cc2[N+](=O)[O-])cc1C	-9	.	.	-2	.	0.15
O=C1c2cccc(OCc3ccc(F)cc3)c2CCN1Cc1ccc(F)cc1	-4	.	-16	5.6*	100	-0.59
Cc1nnc(NC(=O)c2ccco2)s1	0	0	2	5.6*	8	0.06
O=C(O)CC(NS(=O)(=O)c1cccc2nsnc12)c1ccc(F)cc1 (configuration not stated)	1	14	-9	-2	60*	0.2
COc1ccc(S(C)(=O)=O)cc1S(C)(=O)=O	-1	.	-4	0	-4	0.31

Bioassay records from PubChem.
